Measured values from PubChem BioAssay (NCATS).
Records with an inconclusive call do not appear. The source made the active and inactive calls. Unless noted, the call rests on the fitted dose curve; in most records, active means well fitted curve in the direction sought with a large enough effect; inconclusive means small, poorly fitted or top-dose-only effect, or another doubt; inactive means no such curve, though single readings can be large; an effect the other way counts as inactive or inconclusive.

Tests used:
[1] = MultiTox-Fluor Cytotoxicity Assay - LYMP1-001 - Live Cells (AID 947)
[2] = Cell Viability - LYMP1-002 - Assay at 16 hr (AID 948)
Procedure, shortened: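 Acute cytotoxicity is scored as a concentration-dependent fall in intracellular ATP in a human lymphoblastoid line (LYMP1-002) after 16 hr compound exposure at 37 C, measured by luciferase luminescence.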

[3] = target: Pyruvate kinase PKM (Homo sapiens) (UniProt P14618); assay: qHTS Assay for Activators of Human Muscle Pyruvate Kinase (AID 954; active means well fitted curve in the direction sought with a large enough effect, not every such curve was filed as active)
Sequence of Pyruvate kinase PKM (Homo sapiens) (P14618 whole entry, looked up): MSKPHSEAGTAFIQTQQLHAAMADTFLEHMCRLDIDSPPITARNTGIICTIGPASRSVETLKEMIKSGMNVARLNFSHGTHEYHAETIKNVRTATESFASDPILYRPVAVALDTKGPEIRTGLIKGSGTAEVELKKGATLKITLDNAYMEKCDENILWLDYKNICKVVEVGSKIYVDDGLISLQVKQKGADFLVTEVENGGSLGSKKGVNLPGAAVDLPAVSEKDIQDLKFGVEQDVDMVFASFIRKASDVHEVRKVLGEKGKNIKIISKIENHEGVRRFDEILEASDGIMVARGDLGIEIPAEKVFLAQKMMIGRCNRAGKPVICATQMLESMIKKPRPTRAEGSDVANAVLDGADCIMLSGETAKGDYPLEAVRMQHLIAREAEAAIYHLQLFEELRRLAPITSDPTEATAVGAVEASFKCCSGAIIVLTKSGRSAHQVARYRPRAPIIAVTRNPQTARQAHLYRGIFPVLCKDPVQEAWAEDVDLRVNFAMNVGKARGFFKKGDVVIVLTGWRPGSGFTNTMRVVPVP
Procedure, shortened: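 ATP production by PKM2 detected via luciferase luminescence after 1 h room-temperature reaction (0.1 nM enzyme, PEP at Km 0.5 mM, ADP 0.1 mM, pH 7.2 imidazole buffer). Inhibition scaled to no-enzyme control; activation referenced to 0.3 nM enzyme wells.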

[4] = MultiTox-Fluor Cytotoxicity Assay - LYMP1-002 - Live Cells (AID 955);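 further: cells exposed to compound for 16 hours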
Procedure, shortened: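 After 16 h compound exposure at 37 C, live LYMP1-002 lymphoblastoid cells (2500/well) were quantified by cleavage of cell-permeant GF-AFC substrate, read at 405/510 nm after 60 min. Concentration-response fitted with Hill equation for AC50.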

[5] = MultiTox-Fluor Cytotoxicity Assay - LYMP1-002 - Dead Cells (AID 960); further: nearly all actives have a fitted effect of over 60% in size
Procedure, shortened: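 Dead-cell fluorescence (Ex/Em 485/520) after 16 h compound exposure at 37 C of LYMP1-002 lymphoblastoid cells in complete medium; AC50 by Hill equation, with data scaled between DMSO and 15 uM tetraoctylammonium bromide.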

[6] = MultiTox-Fluor Cytotoxicity Assay - LYMP1-003 - Dead Cells (AID 961); further: nearly all actives have a fitted effect of over 70% in size
Procedure, shortened: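 Dead-cell protease release, detected as bis-AAF-R110 fluorescence at 485/520 nm, was measured in LYMP1-003 cells after 16 h compound treatment at 37 C. AC50 values came from Hill-modeled qHTS curves normalized to DMSO (0%) and 15 uM tetraoctylammonium bromide (100%).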

[7] = MultiTox-Fluor Cytotoxicity Assay - LYMP1-003 - Live Cells (AID 962);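 further: cells exposed to compound for 16 hours at 37 °C; cytotoxic hits lower the live-cell protease signal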
Procedure, shortened: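 Live-cell protease activity (GF-AFC substrate, 405/510 nm, 60 min at room temperature) after 16 h, 37 C compound exposure of human lymphoblastoid LYMP1-003 cells; concentration-response fitted to the Hill equation for AC50.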

[8] = Cell Viability - LYMP1-003 - Assay at 24 hr (AID 963)
Procedure, shortened: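 Concentration-response qHTS: ATP loss measured by CellTiter-Glo luminescence after 24 h compound exposure at 37 C. Cells were LYMP1-003 human lymphoblastoid, 2500 per well. AC50 derived via standard Hill equation modeling.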

[9] = Cell Viability - LYMP1-003 - Assay at 40 hr (AID 964); further: series mostly up to about 92 µM; nearly all actives have a fitted effect of over 60% in size
Procedure, shortened: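 Viability is taken as cellular ATP, read by CellTiter-Glo luminescence after 40 h of compound exposure at 37 C. Cells: human lymphoblastoid line LYMP1-003 at 2500/well; AC50 values derived by Hill-equation fitting of concentration-response data.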

[10] = Cell Viability - LYMP2-004 (AID 966); further: nearly all actives have a fitted effect of over 65% in size
Procedure, shortened: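 AC50 values come from Hill modelling of concentration-dependent loss of intracellular ATP, measured by CellTiter-Glo luminescence. Human LYMP2-004 lymphoblastoid cells (2500/well) were exposed to compound for 24 h at 37 C.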

[11] = Cell Viability - LYMP2-005 (AID 967); further: series mostly up to about 92 µM
Procedure, shortened: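 qHTS viability screen in LYMP2-005 cells: 24 h at 37 C with compound, ATP luminescence via CellTiter-Glo, AC50 from Hill curves.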

[12] = Cell Viability - LYMP2-009 (AID 968); further: series mostly up to about 92 µM; nearly all actives have a fitted effect of over 55% in size
[13] = Cell Viability - LYMP2-011 (AID 969); further: nearly all actives have a fitted effect of over 60% in size
Procedure, shortened: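 Cytotoxicity qHTS with ATP content as read-out: lymphoblastoid cells (2500/well) exposed to compound for 24 h at 37 C, then luciferase luminescence measured. Concentration-response data fitted with the standard Hill equation to give AC50.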

[14] = Cell Viability - LYMP2-013 (AID 970); further: series mostly up to about 92 µM; nearly all actives have a fitted effect of over 55% in size
Procedure, shortened: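 qHTS cytotoxicity: ATP-dependent luminescence (CellTiter-Glo, 30 min room temperature) read after 24 h compound exposure at 37 C of 2500 LYMP2-013 lymphoblastoid cells per well. Concentration-response fitted with Hill equation to give AC50.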

[15] = Cell Viability - LYMP2-015 (AID 971); further: nearly all actives have a fitted effect of over 55% in size
Procedure, shortened: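 Cytotoxicity readout: decrease in intracellular ATP (CellTiter-Glo luminescence) in 2500 LYMP2-015 lymphoblastoid cells/well after 24 h compound exposure at 37 C. Concentration-response data fitted with the standard Hill equation to give AC50.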

[16] = Cell Viability - LYMP2-017 (AID 972); further: series mostly up to about 92 µM; nearly all actives have a fitted effect of over 55% in size
Procedure, shortened: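 CellTiter-Glo luminescence (cellular ATP, 30 min RT) measured cytotoxicity after 24 hr compound treatment at 37 C. Cells were a human lymphoblastoid line, LYMP2-017, plated at 2500/well and incubated 5 hr first; concentration-response fitted with Hill equation for AC50.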

[17] = Cell Viability - LYMP2-019 (AID 973); further: nearly all actives have a fitted effect of over 55% in size
Procedure, shortened: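 AC50 values come from Hill-equation fits of luminescent intracellular ATP (CellTiter-Glo, 30 min, room temperature) following 24 h compound exposure at 37 C. Cells: LYMP2-019 lymphoblastoid line, 2500 per well, in complete culture medium.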

[18] = Cell Viability - LYMP2-021 (AID 974); further: nearly all actives have a fitted effect of over 55% in size
Procedure, shortened: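 AC50 values come from Hill-equation fits to CellTiter-Glo luminescence (ATP content), read after 24 hour compound exposure at 37 C of 2500 LYMP2-021 lymphoblastoid cells/well; tetraoctylammonium bromide as positive control.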

Measured: Potency

Nc1c2c(nc3ccccc13)CCCC2
inactive: all assays above

COC(=O)Nc1nc2ccc(C(=O)c3cccs3)cc2[nH]1
inactive: [3]

Cc1ccc(-c2cc(C(F)(F)F)nn2-c2ccc(S(N)(=O)=O)cc2)cc1
not listed: [1] | [3] | [5]
inactive: all other assays above

O=c1[nH]cc(F)c(=O)[nH]1
not listed: [9] | [15] | [16]
inactive: all other assays above

Clc1ccc(C(c2ccccc2Cl)C(Cl)Cl)cc1 (configuration not stated)
inactive: all assays above

COc1ccc2[nH]cc(CCNC(C)=O)c2c1
inactive: all assays above

CN1CCC(=C2c3ccccc3CC(=O)c3sccc32)CC1
inactive: [3]

Nc1ccn([C@H]2CC[C@@H](CO)O2)c(=O)n1
inactive: all assays above

Cc1cn([C@H]2C[C@H](N=[N+]=[N-])[C@@H](CO)O2)c(=O)[nH]c1=O
not listed: [3]
inactive: all other assays above

C[C@](N)(Cc1ccc(O)c(O)c1)C(=O)O
inactive: [3]

N[C@@H](Cc1c[nH]c2ccc(O)cc12)C(=O)O
inactive: all assays above

CC(C)Cc1ccc(C(C)C(=O)O)cc1 (configuration not stated)
inactive: [3]

CC(COc1ccccc1)N(CCCl)Cc1ccccc1 (configuration not stated)
inactive: [1] | [2] | [4] | [5] | [6] | [7] | [8] | [9] | [10] | [11]

CN1CCC(=C2c3ccccc3C=Cc3ccccc32)CC1
inactive: [3]

CS(=O)(=O)Nc1ccc([N+](=O)[O-])cc1Oc1ccccc1
inactive: [3]

Nc1nnc(-c2cccc(Cl)c2Cl)c(N)n1
inactive: [3]

CCC1(c2ccccc2)C(=O)NCNC1=O
inactive: all assays above
